In the supplement of paper PMC10338343:
± gives the standard deviation.

Test system: EfPiwi piRISC loaded with L1MC piRNA (26 nt)
Experiment: pre-steady-state target cleavage rate (min^-1); auxiliary factor: 500 nM Ephydatia muelleri Gtsf1; guide: L1MC piRNA 5'p-UAACUAAAUACUAUGCAAGCUGUAGG; MIWI and MILI are mouse PIWI proteins and EfPiwi is from a freshwater sponge; tags in brackets are library labels; higher = faster piRNA-guided slicing of the target
How it was run: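 Active affinity-purified piRISC (1 nM) loaded with one synthetic guide was mixed with a transcribed, DNA-blocked target RNA library (0.1 nM), with or without 500 nM GTSF1 partner protein, in HEPES–potassium acetate buffer at 33 °C for 0–8 or 0–960 min. Uncleaved targets were sequenced, normalised to depth and to weakly complementary targets, and pooled across three trials, with k3 capped at 0.0001 min^-1. The pre-steady-state cleavage rate was determined with a burst-and-steady-state fit.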

Sequence	pre-steady-state target cleavage rate
UCCUGGAUGAGCUUGCAUAGUUUUUAGAAA	0.00315 ± 0.0019
UCCUGGAUGUCGUUCCAUAGUAAUUAGUUA	< 0.0001
UCCUGGAUGUCGAACGACAGUAUUUAGUUA	< 0.0001
UCCUGGAUGUCGAACGAUACAUUUUAGUUA	< 0.0001
UCCUGGAUGUCGAACGAUAGUAUUAUAGUUA	< 0.0001
UCCUGGAACAGCUAGCAUAGUAUUUAGAUA	0.0041 ± 0.0023
UCCUCCUACAGCUUGCAUAGUAUUUAGCUA	0.00335 ± 0.0016
UCCUGCUACAGCUUGCAUAGUAUUUAGCUA	0.00339 ± 0.0014
UCCUGGAUGUCGAACGUAUGUAUUUUAGUUA	< 0.0001
UCCUCCUACAGCUUGUCAUAGUAUUUAGUUA	0.0546 ± 0.016
UCCUGGAACAGCCUGCAUAGUAUUUAGUUA	0.0144 ± 0.0045
UCCUCCUACAGCUUGCUUAGUAUUUUGUUA	0.00532 ± 0.0028
UCCUGCUACAGCUUGCAUAGUAUCUUAGUUA	0.00633 ± 0.0017
UCCUGGAUGUCCUUGCAUAGUAUGUUAGUUA	0.00355 ± 0.0035
UCCUGGUACAGCUUGCAUAGUAUAUUCAAA	0.00341 ± 0.0028
UCCUGGAUGUCGAACGUAUCUAUUUUCUUA	< 0.0001
UCCUGGAUGUCGAAGGAUACUAUUUAGUUA	< 0.0001
UCCUGGAUGUCGAACGUAAGUAUUUAGUGA	< 0.0001
UCCUGGAUGUCGAACGUUAGUAUUAAGUAA	< 0.0001
UCCUGCUACAGCUUGCAUUGUAUUUAGAUA	0.00283 ± 0.0018
UCCUGGAUGAUGCUUGCAUAGUAUUUAGUUA	0.0738 ± 0.022
UCCUGGAUGUCGAACGAUAGUAUUUAGGUA	< 0.0001
UCCUGCUAGUGCUUGCAUAGUAUUUAGUAA	0.00297 ± 0.0015
